# Measurements as given in ChEMBL document CHEMBL4888484, “Replenishing the malaria drug discovery pipeline: Screening and hit evaluation of the MMV Hit Generation Library 1 (HGL1) against asexual blood stage Plasmodium falciparum ,using a nano luciferase reporter read-out” (2022).
# Among all 150,000 compounds or so, about 540 (0.36%) showed an effect of 50% or more. This is one part of a sample in which strong results are shown more often than they occur.
# System: Plasmodium falciparum
# Assay: Primary screen in NF54 nanoGlo assay, in single point, at 2uM, 72h; a lower Z score goes with more inhibition
# Assay type: functional, Erythrocyte
# Conditions: timepoint 72 hour
SMILES,% Inhibition [%],Z score
FC(F)[C@H](NCc1nnc(C2CC2)s1)c1ccccc1,2,-0.43
Cc1ccc(-n2nc3c(=O)n([C@@H](C)C(=O)NCc4ccc(Cl)cc4)nc(C)c3c2C)cc1,10,-1.13
CCCCn1c(NC(=O)c2ccccc2)c(S(=O)(=O)c2ccc(C)cc2)c2nc3ccccc3nc21,0,-0.03
Cc1cccc2ncc(C(=O)N[C@@]34COC[C@@H]3C4)n12,-12,1.31
Nc1ncc(C(=O)N2CCC3(CCCCCC3)C2)s1,97,-17.77
Brc1ccc(-c2csc(Cc3nc(-c4ccc(Br)cc4)cs3)n2)cc1,-3,0.3
O[C@@H](CNCCCn1ccnc1)COc1ccc(Cl)cc1Cl,26,-2.66
COC(=O)C1(NC(=O)OC(C)(C)C)CC(CN2CCN(C)CC2)C1 (stereo unspecified),10,-2.05
OCCN(CCO)c1ccc2ccccc2c1,7,-0.86
Cc1nn(C)c(Cl)c1CNCc1ccc(N2CCCC2=O)cc1,-5,0.6
CCOc1cc(-c2cc(-c3ccccc3O)nc3ccc4ccccc4c23)cc(Br)c1O,82,-8.45
O=C(NCC1CCOCC1)c1ccc(-c2ccc(Cl)cn2)cc1,7,-1.01
COc1nccnc1NCC1(N(C)C)CCCCC1,2,-0.41
Cc1cccc2[nH]c(COCC(=O)NC[C@H]3CCCN(C)C3)nc12,14,-1.8
CCc1nc2c(C(=O)N3CCOc4c(C)cc(C)cc43)ccnc2[nH]1,71,-10.67
CC(C)[C@H]1CN(C(=O)c2nc(C(F)(F)F)n3c2CCCC3)CCN1,-15,1.9
CC(=O)NC1CCN(Cc2cc(C)nc3ccccc23)CC1,-6,0.83
Cc1ccc(CNC(=O)[C@]2(C)Cn3nc(C)cc3C(=O)N2c2ccc3c(c2)OCCO3)cc1,-1,0.18
CC(C)CC[C@@H](CCNC1CCN(C)CC1)c1ccc(Cl)cc1,63,-7.69
CCOc1cc(Cl)ccc1C(=O)NC1CCN(C[C@H]2CCOC2)CC1,38,-0.42
Cc1ncsc1CN(C)[C@@H](C(=O)O)c1ccsc1,3,-0.57
COc1ccccc1CNc1nc2[nH]c3c(c(=O)n2n1)CCCC3,8,-0.7
N[C@H](C(=O)Nc1cncc(Br)c1O)C1CCOCC1,10,-1.45
